HTT prom inh: inhibitors of huntingtin promoter activity | HEK293 HTT promoter firefly luciferase reporter, 24 h | Potency, µM (series often up to 57.5 µM), for the others: at the top dose activity change, negative = inhibition, usual class: inhibitors | actives 0.93% (n = 48,000); further: nearly all actives have a fitted effect of over 50% in size
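Firefly luciferase signal from promoter-reporter HEK293 cells was scaled between vehicle (0%) and zero RLU (-100%). Compounds were tested at final concentrations of up to 57.5 uM over 24 h at 37 degrees C. PTC124 at 50 uM final served as control inhibitor.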
p53null 39C tox: selectivity test: cytotoxicity in p53 null cells, nonpermissive temperature. H1299 p53-null (neo) cells, 39C, ATPlite viability, 24 h. Potency, µM (top dose mostly 46.1 µM), without a hit: top-dose activity, negative = cell killing, hits mostly cytotoxic. actives 0.97% (n = 55,000). AID 904;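 further: 0% = DMSO only and -100% = full killing by 100 µM tamoxifen; nearly all actives have a fitted effect of over 50% in size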
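ATP-luminescence viability readout (ATPlite, 20 min RT) after 24 hr compound treatment at 39C of H1299-neo or H1299-p53A138V cells; titration up to 46 uM; normalized to DMSO and 100 uM tamoxifen; Hill-fit AC50.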
HTT-AS promoter: HTT-AS promoter activation | actives 0.24% (n = 48,000) | Potency, µM (doses to about 57.5 µM), for inactives: top-dose activity change, positive = activation, most hits filed as activators | HEK293 HTT-AS promoter firefly luciferase reporter, 24 h; response scale: percent change from vehicle, -100% = no light; further: nearly all actives have a fitted effect of over 55% in size
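Luminescence was read after Dual-Glo reagent and a 10 min room-temperature incubation. Values were normalized to vehicle (0% activity) and zero RLU (-100% activity). Reporter HEK293 cells had been exposed to compounds (up to 57.5 uM final) for 24 h.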
p53null 32C kill: selectivity test: cytotoxicity in p53 null cells, permissive temperature | H1299-neo p53 null cells, ATP luminescence, 24 h, 32C | Potency, µM (top dose mostly 46.1 µM), for the others: at the highest dose activity change, negative = cytotoxicity, usual class: cytotoxic | actives 0.62% (n = 55,000) | AID 903;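 further: 0% = DMSO only and -100% = full killing by 100 µM tamoxifen; nearly all actives have a fitted effect of over 55% in size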
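H1299-neo, 600 cells/well; overnight 37C; cpd up to 46 uM, 24 h at 32C; ATPlite luminescence after 20 min RT; normalized to DMSO (0%) and tamoxifen 100 uM (100% kill); Hill-fit AC50.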
Numbers without * were called inactive; [ ] = dose if it differs, or a comment. Compounds with a hit are over-represented: about 1.9% of the library has one in this group of screens. The call rests on the fitted dose curve; in most records, active means well fitted curve in the direction sought with a large enough effect; inconclusive means small, poorly fitted or top-dose-only effect, or another doubt; inactive means no such curve, though single readings can be large; an effect the other way counts as inactive or inconclusive. Potency means the concentration at half of the fitted maximal effect.

CC(C)c1ccccc1Cc1cc(C(=O)Nc2ccc(S(=O)(=O)c3ccccc3C(C)(C)C)cc2)c(O)c(O)c1O was read as HTT prom inh inconclusive and HTT-AS promoter -36.4%.
For CCCc1nnc(NC(=O)c2cc(=O)c3ccccc3o2)s1 the results were HTT prom inh 47.5%, p53null 39C tox -26.8%, HTT-AS promoter 3.98µM* and p53null 32C kill -19.4%.
`O=C(Nc1cc(-c2nc3ccccc3o2)ccc1Cl)c1cccc2c(Cl)cccc12` gave HTT prom inh 8.1%, p53null 39C tox -16.7%, HTT-AS promoter inconclusive and p53null 32C kill 12.8%.
Cc1nc2c([nH]1)CCN(C(=O)c1ccc(NC(=O)c3ccccc3-c3ccccc3)cc1)c1ccccc1-2 was read as HTT prom inh -23.0% and HTT-AS promoter -21.3%.
CN(C)CCN1CCN(c2cccc(Cl)c2)C1=O was read as HTT prom inh 1.4% and HTT-AS promoter 0.2%.
For COc1ccc(-c2cc(C(F)(F)F)nc(SCCC(=O)Nc3cc(C)ccc3O)n2)cc1 the results were HTT prom inh inconclusive, p53null 39C tox 11.2µM*, HTT-AS promoter -56.7% and p53null 32C kill -2.5%.
`COc1ccc(CNC(=O)C(=O)NCC(c2cccnc2)N2CCN(c3ccccc3)CC2)cc1` (stereo unspecified) gave HTT prom inh 12.6µM*, p53null 39C tox -15.0%, HTT-AS promoter -36.2% and p53null 32C kill -10.1%.
O=C(Nc1cccc(S(=O)(=O)Nc2ccc(Cl)cc2)c1)c1cc2c(s1)CCCC2 was read as p53null 39C tox 2.82µM* and p53null 32C kill 7.7%.
COCCCNC(=O)c1oc2c(c1C)-c1nn(Cc3cccc(Cl)c3)cc1CC2 was read as HTT prom inh inconclusive, p53null 39C tox 17.8µM*, HTT-AS promoter -41.2% and p53null 32C kill 19.5%.
For CC(C)Sc1ncc(Cl)c(C(=O)Nc2c(C(=O)Nc3ccccc3)oc3ccccc23)n1 the results were HTT prom inh -3.2%, p53null 39C tox inconclusive, HTT-AS promoter 15.7% and p53null 32C kill -1.1%.
Screening COc1ccc(C(=O)Nc2ccc(C(=O)OCC(=O)c3cccc4ccccc34)cc2)cc1 returned p53null 39C tox 23.5%.
`N#CC1(c2ccc(NC(=O)c3cccnc3NCc3ccncc3)cc2)CCCC1` gave HTT prom inh 9.1% and HTT-AS promoter 5.8%.
Screening COc1cc(Cl)c(C)cc1NC(=O)c1cc2ccc3cccnc3c2[nH]1 returned HTT prom inh -27.0%, p53null 39C tox -9.8%, HTT-AS promoter -15.1% and p53null 32C kill 20µM*.
`Cc1ccc(NC(=O)c2cccc(N3CCCS3(=O)=O)c2)cc1C` gave HTT prom inh 51.9%, p53null 39C tox inconclusive, HTT-AS promoter 2.24µM* and p53null 32C kill -18.8%.
For Cc1cccc(N2CCN(C(=O)C3CCN(C(=O)c4cc5sccc5n4C)CC3)CC2C)c1 (stereo unspecified) the results were HTT prom inh 22.4µM*, p53null 39C tox inconclusive, HTT-AS promoter -55.3% and p53null 32C kill -14.7%.
CC(C)c1ccc(NC(=O)c2ccc(F)c(S(=O)(=O)N3CCc4ccccc4C3)c2)cc1 was read as HTT prom inh 11.2µM*, p53null 39C tox -20.9%, HTT-AS promoter -25.5% and p53null 32C kill -10.4%.
`O=C(CCN1CCC(c2ccccc2)C1)c1ccc2c(c1)OCCO2` (stereo unspecified) gave HTT prom inh 25.1% and HTT-AS promoter 7.8%.
For CCc1ccc(-c2cn3nc(CC)sc3n2)cc1 the results were HTT prom inh 7.5%, p53null 39C tox 10µM*, HTT-AS promoter inconclusive and p53null 32C kill 12.6µM*.
`Cc1ccc(C(=O)Nc2ccccc2C(=O)O)cc1S(=O)(=O)N1CCCCCC1` gave HTT prom inh 11.6%, p53null 39C tox 10µM*, HTT-AS promoter inconclusive and p53null 32C kill 5.01µM*.
COc1cc(C2CC(=O)c3c([nH]c(C(=O)OC4CCCC4)c3C)C2)cc(OC)c1OC (stereo unspecified) was read as HTT prom inh 4.47µM*, p53null 39C tox inconclusive, HTT-AS promoter -54.0% and p53null 32C kill 33.5%.
`O=C(O)CCSc1nnc(-c2ccc(Cl)cc2Cl)o1` gave HTT prom inh -85.1%, p53null 39C tox inconclusive, HTT-AS promoter inconclusive and p53null 32C kill inconclusive.
For CC(C(O)c1ccccc1)N(C)CCOC(c1ccccc1)c1ccccc1 (stereo unspecified) the results were HTT prom inh -25.6% and HTT-AS promoter -25.6%.
For O=C(OCC1(COC(=O)c2cccnc2)CCCC(COC(=O)c2cccnc2)(COC(=O)c2cccnc2)C1O)c1cccnc1 the results were HTT prom inh 8.9% and HTT-AS promoter -4.3%.
`Cc1ccc(CNC(=O)C(=O)NCC(c2cccnc2)N2CCN(c3ccccc3F)CC2)cc1` (stereo unspecified) gave HTT prom inh 14.1µM*, p53null 39C tox inconclusive, HTT-AS promoter -48.2% and p53null 32C kill 52.0%.
Screening CC(=O)Nc1ccc(C(=O)Nc2ccccc2N)cc1 returned HTT prom inh 161.3%.
CC(C)(C)C1CCc2nc(NC(=O)COc3ccccc3[N+](=O)[O-])sc2C1 (stereo unspecified) was read as HTT prom inh 4.47µM*, p53null 39C tox 4.4%, HTT-AS promoter -76.5% and p53null 32C kill 3.3%.
`CC(C)c1ccc(NC(=O)c2ccc3c(c2)CCCN3S(C)(=O)=O)cc1` gave HTT prom inh 10µM*, p53null 39C tox inconclusive, HTT-AS promoter -31.2% and p53null 32C kill -9.9%.
`Cc1cccc(NC(=O)c2ccc(F)c(S(=O)(=O)N3CCN(c4ccc(F)cc4)CC3)c2)c1` gave HTT prom inh inconclusive, p53null 39C tox -24.3%, HTT-AS promoter -30.7% and p53null 32C kill 5.6%.
For O=C(Nc1ccc(Br)cc1)c1ccc(Br)c(S(=O)(=O)N2CCCCC2)c1 the results were HTT prom inh 12.6µM*, p53null 39C tox 20.9%, HTT-AS promoter -26.3% and p53null 32C kill -9.0%.
COc1ccc(NS(=O)(=O)c2ccc3c(c2)CC(C)N3C(=O)C2CCC2)cc1OC (stereo unspecified) was read as HTT prom inh 1.78µM*, p53null 39C tox 11.7%, HTT-AS promoter -49.7% and p53null 32C kill -0.5%.
O=C(O)c1ccc(NC(=O)c2ccc(Br)c(S(=O)(=O)N3CCCC3)c2)cc1 was read as HTT prom inh -7.8%, p53null 39C tox -4.0%, HTT-AS promoter -16.2% and p53null 32C kill -3.7%.
For CC1CCCN(CCCNC(=O)c2ccc3c(c2)N(Cc2ccc(Cl)cc2)C(=O)c2ccccc2S3(=O)=O)C1 (stereo unspecified) the results were HTT prom inh -24.6%, p53null 39C tox 15.8µM*, HTT-AS promoter -26.7% and p53null 32C kill inconclusive.
